Assay outcomes from PubChem BioAssay.
FAS TE block – FAS thioesterase domain inhibitors, primary screen, biochemical, fluorescence intensity, uHTS | Fatty acid synthase (Homo sapiens), P49327 | recombinant FAS-TE, OMFH fluorogenic substrate, fluorescence endpoint | inhibition, % at 15 µM | 360,000 compounds, 0.67% hits | AID 602261, 2012;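 active = compounds whose normalised, plate-corrected inhibition of enzyme fluorescence in the single-dose primary screen is 50% or more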;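 note: 0% = DMSO with enzyme and 100% = substrate without enzyme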
ADAM10 inh – human ADAM10 inhibitors, primary screen, biochemical, QFRET, HTS; recombinant ADAM10, EDANS/DABCYL FRET peptide cleavage, 3 h; inhibition, % at 7 µM; 370,000 compounds, 0.62% hits; AID 720582, 2013;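 active = inhibition above a per-campaign cutoff equal to the mean of compounds falling between control-based bounds plus 3 SD, cut at about 20% in these data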;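 note: 0% = DMSO wells while the 100% control is not disclosed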
HGIII-sPLA2 inh – human group III sPLA2 inhibitors, primary screen, biochemical, QFRET, BODIPY PC-A2 liposome substrate; Group 3 secretory phospholipase A2 (Homo sapiens), Q9NZ20; AID 743126, 2013; 370,000 compounds, 0.56% hits; inhibition, % at 12.2 µM; QFRET BODIPY PC-A2 liposome hydrolysis, fluorescence;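 active = inhibition above mean plus 3 SD of compounds lying within the high and low control bounds, cut at about 19% in these data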;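 note: 0% = median of test compound wells and 100% = no enzyme DMSO wells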
GRIN3A LBD mod – binders of NR3A ligand-binding domain, primary screen, biophysical, differential scanning fluorimetry, uHTS | Glutamate receptor ionotropic, NMDA 3A (GRIN3A) ligand-binding domain | NR3A LBD differential scanning fluorimetry, Tm shift; 0% = protein alone, 100% = glycine-bound protein | Tm shift relative to glycine control, % at 25 µM | 340,000 compounds, 2.5% hits;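 active = melting temperature shift of at least 10% of the positive control shift, at one fixed dose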
ADAM17 inh – ADAM17 inhibitors, primary screen, biochemical, QFRET; recombinant ADAM17, EDANS/DABCYL FRET peptide cleavage; inhibition, % at 6.95 µM; 370,000 compounds, 0.83% hits; AID 720648, 2013;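 active = inhibition above the mean of compounds lying between control limits plus 3 SD, set per campaign, cut at about 8.5% in these data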;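 note: 0% = DMSO-only wells as the low control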
Target sequence (P78536 215-824 limits assumed): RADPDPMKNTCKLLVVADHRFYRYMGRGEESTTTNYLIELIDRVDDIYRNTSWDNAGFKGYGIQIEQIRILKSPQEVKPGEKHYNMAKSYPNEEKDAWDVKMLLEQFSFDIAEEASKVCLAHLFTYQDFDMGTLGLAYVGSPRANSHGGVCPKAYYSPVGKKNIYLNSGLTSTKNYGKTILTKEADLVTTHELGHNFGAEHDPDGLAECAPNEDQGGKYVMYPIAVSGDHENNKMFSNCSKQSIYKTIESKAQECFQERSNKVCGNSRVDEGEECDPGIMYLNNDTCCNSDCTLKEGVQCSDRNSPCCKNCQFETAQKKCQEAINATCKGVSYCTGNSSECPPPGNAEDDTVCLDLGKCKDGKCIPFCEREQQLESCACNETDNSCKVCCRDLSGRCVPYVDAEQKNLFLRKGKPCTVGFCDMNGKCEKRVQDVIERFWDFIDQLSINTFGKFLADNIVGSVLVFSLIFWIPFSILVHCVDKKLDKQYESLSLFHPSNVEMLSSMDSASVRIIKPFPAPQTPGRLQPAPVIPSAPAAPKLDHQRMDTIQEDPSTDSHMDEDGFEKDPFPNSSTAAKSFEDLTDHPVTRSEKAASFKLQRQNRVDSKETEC
Active calls of the source: *; i = inactive; x = no result given. Sampled rows, rich in hits. Any-hit rate of the full collection: about 4.3%.

SMILES	FAS TE block	ADAM10 inh	HGIII-sPLA2 inh	GRIN3A LBD mod	ADAM17 inh
COC(=O)[C@]12C[C@H](CC(=O)NCCc3ccccc3OC)C(=O)N(Cc3ccco3)C1=C[C@H](COCc1ccccc1)O[C@@H]2C	x	7	-6	x	0
O=S1(=O)c2c(NCc3ccco3)cccc2Oc2ccccc2CN1Cc1cn(Cc2ccc(C(F)(F)F)cc2)nn1	x	-8	-5	x	0
c1ccc(-c2cc(-c3ccccc3)on2)cc1	0	-7	12	30*	-6
CCOC(=O)c1cc2cc(OC)ccc2[nH]1	1	-179	9	11*	-70
CCOC(=O)c1sc(=S)[nH]c1C	-8	-8	23*	2	-4
Nc1ccc2c(C(F)(F)F)cc(C(F)(F)F)nc2n1	-2	i	3	-1	i
C=CCNc1ccc2c(c1)OC[C@H](CC(C)C)NS2(=O)=O	x	-10	-8	x	-4
COc1cccc(Oc2cn[nH]c2-c2ccc(OC)cc2O)c1	-202	19	-110	22*	7
Cc1cc(C)n2nc(C(=O)NCc3ccccc3)nc2n1	-7	-3	8	24*	0
C=CCn1c(SCC(=O)OC(C)C)nnc1-c1ccc(C)cc1	x	-10	7	x	-4
O=C(Nc1ccc2nn(-c3ccccc3)nc2c1)c1ccc(Br)o1	8	-11	-4	19*	-7
Cc1ccc(NC(=O)CSc2nnc(NC(=O)C3CC3)s2)cc1C	-1	11	4	21*	0
Cc1ccc(C)c(NC(=O)CN(C)C(=O)c2cccc(S(=O)(=O)N3CCN(Cc4ccccc4)CC3)c2)c1	4	2	-21	17*	-4
Cc1n[nH]c(C)c1S(=O)(=O)N1CCOCC1	-1	10	2	14*	0
O=C(NCC1CC1)c1ccc(Nc2nc3ccc(Br)cc3[nH]2)cc1	6	-60	-13	28*	-19
COc1ccc(NC(=O)Nc2cc(C)cc(C)c2)cn1	-1	-9	-5	-430	0
N/C(=N\N=C\c1cccs1)SC1CC(=O)N(c2ccc(Br)cc2)C1=O (configuration not stated)	9	17	-31	5	8
Nc1nc(SCC(=O)Nc2ccc([N+](=O)[O-])cc2)[nH]c(=O)c1NC(=O)c1ccc(Br)cc1	47	2	6	31*	1
CCCCOCCCNC(=O)C[C@H]1C(=O)N(Cc2ccc(OC)cc2)C2=CCCCC[C@@]21C(=O)OC	x	2	-14	x	-3
COC(=O)C[C@@H]1CC[C@H]2[C@@H](COc3ccc(NC(=O)Nc4ccccc4C)cc3C(=O)N2C)O1	x	1	4	x	1
O=C(O)COc1ccccc1/C=C1\SC(=S)N(NC(=O)c2ccccc2O)C1=O	-13	-3	-12	-2	-5
COc1ccc(/C=C2\C(=O)ON=C2c2ccccc2)cc1	-2	2	2	19*	-2
CC1=CC(=O)C(C(C)C)=C/C1=N\OS(=O)(=O)c1ccccc1	x	-2	2	x	0
C[C@@H]1CCN(C2CC2)S(=O)(=O)c2c(cccc2N2CCC[C@@H]2CO)O1	x	-5	1	x	-1
O=C(O)c1ccc(N/N=C/c2ccc(-c3cccc(Cl)c3)o2)cc1	26	-18	-59	-7	-14
SMILES	FAS TE block	ADAM10 inh	HGIII-sPLA2 inh	GRIN3A LBD mod	ADAM17 inh
COc1ccc(NC(=O)c2cc3ccccc3o2)cc1OC	1	-1	-1	26*	-1
O=C(C1=C[C@H](C2CCCCC2)C[C@H](OCc2ccc(CO)cc2)O1)N1CCN(Cc2ccc3c(c2)OCO3)CC1	16	x	x	5	x
O=C(Cc1ccc(Br)cc1)Nc1ccccc1Sc1ccccc1	35	2	-9	19*	0
COc1cc(/C=N/NC(=O)c2ccc3c(c2)OCO3)ccc1O	-5	-2	1	-12	-4
CCCc1cc(-c2n[nH]c(=S)n2-c2cccc(C)c2)cs1	2	8	1	14*	7
CCCCCCCCN1C(=O)[C@@H](CC(=O)NCc2cccs2)C[C@@]2(C(=O)OC)C1=C[C@H](C1CCCC1)O[C@@H]2C	x	-6	0	x	-4
COc1ccc2nc3sc(C(=O)NCCN4CCc5ccccc5C4)cc3cc2c1	-4	-77	0	19*	-22
O=C(CC1Nc2ccccc2NC1=O)NCCCN1CCCCCC1 (configuration not stated)	-6	-76	3	-2	-23
CCCc1c(C(=O)N/N=C/c2cccs2)nnn1-c1nonc1N	2	-16	8	17*	2
CC(=O)NC(NC(=S)Nc1ccc(N=Nc2ccccc2)cc1)C(Cl)(Cl)Cl (configuration not stated)	-4	5	-19	13*	6
FC(F)(F)c1cccc(NC(=S)NCc2ccccc2)c1	30	14	-27	3	0
CC1(C)C2CCC1(C)C(OC(=O)C[n+]1ccccc1)C2 (configuration not stated)	-3	-3	-29	0	-4
CCOC(=O)Nc1c(Cl)n(C)c(=O)n(C)c1=O	-8	3	2	11*	-1
CCCC1CCC2(CC1)CCC2OC(=S)Nc1ccc(I)cc1 (configuration not stated)	x	-1	3	x	-6
O=[N+]([O-])c1ccc(NN=Cc2cccc([N+](=O)[O-])c2)cc1	2	-4	9	34*	-2
CCOC(=O)N[C@@H](Cc1cccnc1)C(=O)N1CCC[C@H]1C(=O)NCCc1ccccc1Cl	x	7	4	x	0
CCOc1cc(C2C(C#N)=C(N)OC(C)=C2C(C)=O)cc(Br)c1O (configuration not stated)	-15	3	-11	2	-5
CC(C)Oc1cccc(C(=O)NC(=S)Nc2ccccc2N2CCOCC2)c1	22	-9	3	20*	-7
O=C(N/N=C/c1ccc(Br)s1)c1c[nH]c2ccccc12	11	-4	-4	25*	1
Cc1csc2ncnc(N3CCN(C(=S)Nc4ccc(C(F)(F)F)cc4)CC3)c12	42	-1	8	15*	0
CS(=O)(=O)c1ccc(Cl)c(NC(=O)COC(=O)Cc2c[nH]c3ccccc23)c1	4	2	-44	-3	-2
Cc1cc(-c2n[nH]c(=S)n2N=Cc2cc(Br)ccc2F)n[nH]1	x	5	9	x	1
COc1ccc2cc(-c3ccsc3)ncc2c1	0	-78	-8	30*	-18
COC(=O)C1=C(C)N(Cc2ccc(C(F)(F)F)cc2)C(=NCC2CC2)NC1c1ccccc1C(F)(F)F (configuration not stated)	x	5	-10	x	3
Cc1c(NC(=O)C2CCCN(S(=O)(=O)c3c(C(C)C)cc(C(C)C)cc3C(C)C)C2)c(=O)n(-c2ccccc2)n1C (configuration not stated)	x	2	2	x	1
Cc1ccc2c(c1)c1c3n2CCN(C=O)C3CCC1 (configuration not stated)	-1	-18	13	-1	-18
